# Measurements: the supplement of paper PMC8387472
# Structures can show the parent of a compound that is named as a salt. ± gives the standard deviation of the averaged measurements.
# What was measured:
# [1] = tested on: 6.0 (DMSO control at this site: 1-bp insertion 0.296, MH deletion 0.491, edited 0.076) ACGATTGGCCCCCACAAAGCGGACCAGCCAGCGTGCTAGGGAATAAGGCCAACTTGCACCC; experiment: fraction of edited reads among all mapped reads; higher = more Cas9 editing; settings: mESC; 2uM; 72 h treatment, harvest day 5
# [2] = tested on: 6.0 (DMSO control at this site: 1-bp insertion 0.296, MH deletion 0.491, edited 0.076) ACGATTGGCCCCCACAAAGCGGACCAGCCAGCGTGCTAGGGAATAAGGCCAACTTGCACCC; experiment: fraction of microhomology deletions among edited reads; higher = more MH deletions; settings: mESC; 2uM; 72 h treatment, harvest day 5
# [3] = tested on: 6.0 (DMSO control at this site: 1-bp insertion 0.296, MH deletion 0.491, edited 0.076) ACGATTGGCCCCCACAAAGCGGACCAGCCAGCGTGCTAGGGAATAAGGCCAACTTGCACCC; experiment: fraction of 1-bp insertions among edited reads; higher = more 1-bp insertion outcomes; settings: mESC; 2uM; 72 h treatment, harvest day 5
# [4] = tested on: mESC LDLR-Dup GFP reporter (SpCas9 MH-deletion repair); experiment: fraction of GFP+ cells relative to DMSO control (fold change); higher = more MH-deletion repair to in-frame LDLR (or more editing); settings: 2 µM; 7 days post-transfection
# [5] = tested on: 24.0 GACCACAGCCCCCAGCAGGGGAGGCCCCCAGCAGGGGAGGCCCACACCTGCCCCAGCACCT; experiment: fraction of edited reads among all mapped reads; higher = more Cas9 editing; settings: mESC; 2uM; 72 h treatment, harvest day 5
# [6] = tested on: 24.0 GACCACAGCCCCCAGCAGGGGAGGCCCCCAGCAGGGGAGGCCCACACCTGCCCCAGCACCT; experiment: fraction of microhomology deletions among edited reads; higher = more MH deletions; settings: mESC; 2uM; 72 h treatment, harvest day 5
# [7] = tested on: 24.0 GACCACAGCCCCCAGCAGGGGAGGCCCCCAGCAGGGGAGGCCCACACCTGCCCCAGCACCT; experiment: fraction of 1-bp insertions among edited reads; higher = more 1-bp insertion outcomes; settings: mESC; 2uM; 72 h treatment, harvest day 5
smiles,measurement,setting,value
S=c1nc[nH]c2nc[nH]c12 [6-Mercaptopurine (6-MP) Monohydrate],fraction of edited reads among all mapped reads,[1],0.0627
same,fraction of microhomology deletions among edited reads,[2],0.429
same,fraction of 1-bp insertions among edited reads,[3],0.326
same,fraction of GFP+ cells,[4],1.21 ± 0.061
CNC(=O)c1nn(C)c2c1C(C)(C)Cc1cnc(Nc3ccc(N4CCN(C)CC4)cc3)nc1-2,fraction of GFP+ cells,[4],0.352 ± 0.06
C[C@@H]1CN(CC(=O)Nc2ccc3c(c2)Cc2cccc(-c4cc(=O)cc(N5CCOCC5)o4)c2S3)C[C@H](C)O1,fraction of edited reads among all mapped reads,[1],0.0449
same,fraction of microhomology deletions among edited reads,[2],0.331
same,fraction of 1-bp insertions among edited reads,[3],0.475
same,fraction of GFP+ cells,[4],0.516 ± 0.11
CCc1c2c(nc3ccc(OC(=O)N4CCC(N5CCCCC5)CC4)cc13)-c1cc3c(c(=O)n1C2)COC(=O)[C@]3(O)CC [Irinotecan HCl Trihydrate],fraction of edited reads among all mapped reads,[1],0.104
same,fraction of microhomology deletions among edited reads,[2],0.571
same,fraction of 1-bp insertions among edited reads,[3],0.249
same,fraction of GFP+ cells,[4],0.463 ± 0.066
O=C1Cc2c([nH]c3ccc(Br)cc23)-c2ccccc2N1 [Kenpaullone],fraction of edited reads among all mapped reads,[1],0.165
same,fraction of microhomology deletions among edited reads,[2],0.526
same,fraction of 1-bp insertions among edited reads,[3],0.274
same,fraction of GFP+ cells,[4],1.53 ± 0.057
NC(=O)c1nc(F)cnc1O [Favipiravir (T-705)],fraction of GFP+ cells,[4],0.826 ± 0.25
N=C1NC(=O)/C(=C/c2ccc(O)cc2)S1 [Mirin],fraction of GFP+ cells,[4],0.862 ± 0.2
COc1ccccc1-c1cc(Nc2cccc(CS(N)(=O)=O)c2)ncn1,fraction of edited reads among all mapped reads,[1],0.0957
same,fraction of microhomology deletions among edited reads,[2],0.494
same,fraction of 1-bp insertions among edited reads,[3],0.281
same,fraction of GFP+ cells,[4],1.17 ± 0.072
Nc1cc(F)ccc1NC(=O)c1ccc(CNC(=O)/C=C/c2cccnc2)cc1 [Tucidinostat (Chidamide)],fraction of edited reads among all mapped reads,[5],0.0463
same,fraction of edited reads among all mapped reads,[1],0.0652
same,fraction of microhomology deletions among edited reads,[6],0.571
same,fraction of microhomology deletions among edited reads,[2],0.502
same,fraction of 1-bp insertions among edited reads,[7],0.103
same,fraction of 1-bp insertions among edited reads,[3],0.272
NC(=O)c1ccc2nc(-c3ccc(Oc4ccc(Cl)cc4)cc3)[nH]c2c1 [Chk 2 inhibitor II (BML-277)],fraction of edited reads among all mapped reads,[1],0.092
same,fraction of microhomology deletions among edited reads,[2],0.515
same,fraction of 1-bp insertions among edited reads,[3],0.278
same,fraction of GFP+ cells,[4],0.961 ± 0.26
CS(=O)(=O)OCCCCOS(C)(=O)=O [Busulfan],fraction of GFP+ cells,[4],1.36 ± 0.93
CNc1ccc([N+](=O)[O-])c(Nc2ccc3[nH]ncc3c2)n1,fraction of edited reads among all mapped reads,[1],0.1
same,fraction of microhomology deletions among edited reads,[2],0.551
same,fraction of 1-bp insertions among edited reads,[3],0.269
same,fraction of GFP+ cells,[4],2.16 ± 0.36
C[C@H](CN(C)C)Oc1nc(Nc2cc3cccc(Cl)c3cn2)cnc1C#N,fraction of GFP+ cells,[4],1.28 ± 0.15
O=C(CCCCCCNC(=O)c1cnc(N(c2ccccc2)c2ccccc2Cl)nc1)NO [Citarinostat (ACY-241)],fraction of GFP+ cells,[4],0.902 ± 0.074
CCCC(CCC)C(=O)O [Valproic acid sodium salt (Sodium valproate)],fraction of GFP+ cells,[4],0.849 ± 0.18
Nc1ncn([C@@H]2O[C@H](CO)[C@@H](O)[C@H]2O)c(=O)n1 [Azacitidine],fraction of GFP+ cells,[4],1.1 ± 0.089
CC(ONC(=O)c1cc(C(F)(F)F)cc(C(F)(F)F)c1)C(=O)Nc1ccc(Cl)cc1 (configuration not stated),fraction of GFP+ cells,[4],0.994 ± 0.12
CC1=C(C(=O)Nc2ccc3[nH]ncc3c2)C(c2ccc(F)cc2)NC(=O)N1 (configuration not stated),fraction of GFP+ cells,[4],1.53 ± 0.42
CC(=O)O/N=C1\C(=O)N(Cc2cc(Cl)ccc2Cl)c2ccc(Cl)cc21,fraction of edited reads among all mapped reads,[5],0.0521
same,fraction of edited reads among all mapped reads,[1],0.0813
same,fraction of microhomology deletions among edited reads,[6],0.696
same,fraction of microhomology deletions among edited reads,[2],0.51
same,fraction of 1-bp insertions among edited reads,[7],0.0444
same,fraction of 1-bp insertions among edited reads,[3],0.256
same,fraction of GFP+ cells,[4],1.21 ± 0.075
CC(C)(C#N)c1ccc(N2C(=O)OCc3cnc4ccc(-c5cnc6ccccc6c5)cc4c32)cc1,fraction of edited reads among all mapped reads,[1],0.0904
same,fraction of microhomology deletions among edited reads,[2],0.53
same,fraction of 1-bp insertions among edited reads,[3],0.267
same,fraction of GFP+ cells,[4],1.01 ± 0.45
CCCCOc1c(C(=O)c2c(F)cc(C)cc2F)c[nH]c2nncc1-2,fraction of edited reads among all mapped reads,[5],0.0449
same,fraction of edited reads among all mapped reads,[1],0.0886
same,fraction of microhomology deletions among edited reads,[6],0.705
same,fraction of microhomology deletions among edited reads,[2],0.523
same,fraction of 1-bp insertions among edited reads,[7],0.0164
same,fraction of 1-bp insertions among edited reads,[3],0.258
same,fraction of GFP+ cells,[4],1.7 ± 0.11
Nc1ncnc2c1c(-c1cnc3[nH]ccc3c1)nn2C1CCCC1,fraction of edited reads among all mapped reads,[1],0.0596
same,fraction of microhomology deletions among edited reads,[2],0.403
same,fraction of 1-bp insertions among edited reads,[3],0.412
same,fraction of GFP+ cells,[4],0.289 ± 0.034
O=c1c(-c2ccc(O)cc2)coc2cc(O)cc(O)c12 [Genistein],fraction of edited reads among all mapped reads,[1],0.113
same,fraction of microhomology deletions among edited reads,[2],0.529
same,fraction of 1-bp insertions among edited reads,[3],0.253
same,fraction of GFP+ cells,[4],1.07 ± 0.17
Cc1cc(C)nc(SCC(=O)Nc2ncc(Cc3cccc4ccccc34)s2)n1,fraction of edited reads among all mapped reads,[5],0.0587
same,fraction of edited reads among all mapped reads,[1],0.13
same,fraction of microhomology deletions among edited reads,[6],0.552
same,fraction of microhomology deletions among edited reads,[2],0.498
same,fraction of 1-bp insertions among edited reads,[7],0.105
same,fraction of 1-bp insertions among edited reads,[3],0.295
same,fraction of GFP+ cells,[4],1.15 ± 0.61
CN(C)CCNC(=O)c1cccn2c(=O)c3cc4ccccc4cc3nc12,fraction of GFP+ cells,[4],1.06 ± 0.28
Cc1cccc(CC(=O)N2CCc3c2ccc(-c2cn(C)c4ncnc(N)c24)c3F)n1,fraction of edited reads among all mapped reads,[1],0.114
same,fraction of microhomology deletions among edited reads,[2],0.501
same,fraction of 1-bp insertions among edited reads,[3],0.337
same,fraction of GFP+ cells,[4],0.925 ± 0.19
CCn1c(=O)c(-c2ccc(Cl)cc2Cl)cc2cnc(Nc3ccc(N4CCNCC4)c(F)c3)nc21,fraction of edited reads among all mapped reads,[1],0.0726
same,fraction of microhomology deletions among edited reads,[2],0.477
same,fraction of 1-bp insertions among edited reads,[3],0.288
same,fraction of GFP+ cells,[4],0.433 ± 0.12
NC(=O)NO [Hydroxyurea],fraction of GFP+ cells,[4],0.829 ± 0.24
CN1CCN(Cc2ccc(NC(=O)Nc3ccc(Oc4ccnc(N)n4)cc3)cc2C(F)(F)F)CC1,fraction of GFP+ cells,[4],0.335 ± 0.13
CCn1cc(C(=O)O)c(=O)c2cc(F)c(N3CCNCC3)nc21 [Enoxacin],fraction of GFP+ cells,[4],1.04 ± 0.096
O=C(c1cccc(Cl)c1F)N1CCN(Cc2cccc(Nc3nccs3)n2)CC1,fraction of edited reads among all mapped reads,[1],0.0584
same,fraction of microhomology deletions among edited reads,[2],0.559
same,fraction of 1-bp insertions among edited reads,[3],0.193
same,fraction of GFP+ cells,[4],1.25 ± 0.38
Nc1nc2[nH]cc(CCc3ccc(C(=O)N[C@@H](CCC(=O)O)C(=O)O)cc3)c2c(=O)[nH]1 [Pemetrexed],fraction of edited reads among all mapped reads,[1],0.0705
same,fraction of microhomology deletions among edited reads,[2],0.608
same,fraction of 1-bp insertions among edited reads,[3],0.152
same,fraction of GFP+ cells,[4],1.53 ± 0.08
